Screening results as filed in PubChem.
This is a sample that favours compounds with a hit; in the whole collection about 2.6% have one here.
Epigenetic mod = derepresses silenced GFP locus in mouse C127i cells; mouse C127i GFP locus derepression, cytometry, 30 h; Potency, µM (doses to about 46.1 µM), for inactives: at the highest dose GFP derepression (activation); 68,000 tested, 0.09% active; also: % of control where 0% means no effect
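Derepression screen: silenced CMV-GFP reporter in murine C127i cells, 30 h compound incubation at 37 C, washed cells imaged by laser-scanning cytometer to enumerate GFP-expressing objects of 20 to 120 um.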
HBB splice mod = alters splicing of the hemoglobin beta chain. HBB splicing reporter cell assay, activation; EGFP reporter with mutant IVS2-654 intron; response scale: normalised to 500 nM splice-correcting PNA. Potency, µM (series often up to 46.1 µM), without a hit: at the highest dose activation, actives largely listed as activators. 65,000 tested, 0.06% active. AID 925; also: potency is read from the fitted curve at half-maximal effect; 0% is about no effect
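HeLa cells stably expressing EGFP interrupted by mutant beta-globin intron 2 (IVS2-654), 500/well in 2% FCS. Treated with compound for 2 days at 37C. Splicing correction scored as total well GFP intensity (488 nm excitation, 500-520 nm emission); 500 nM antisense PNA served as control.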
PK Bst = alters activity of Bacillus stearothermophilus pyruvate kinase. 51,000 tested, 1.2% active. purified pyruvate kinase, luminescence ATP production; ribose 5-phosphate activator present at AC10. Potency, µM; in the data active = potency below about 11 µM; inconclusive = mostly about 12 µM to 25 µM;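 the screen sought inhibitors and activators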;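 also: potency is read from the fitted curve at half-maximal effect; scaled between full activation by ribose 5 phosphate and full inhibition by luteolin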
Luciferase inh = blocks Photinus pyralis firefly luciferase activity | P08659 | purified firefly luciferase, luminescence, 8 min | Potency, µM (highest dose often 57.1 µM), for inactives: top-dose activity change, negative = inhibition, hits mostly inhibitors | 72,000 tested, 2.2% active; also: potency is read from the fitted curve at half-maximal effect; % is scaled to controls: 0 for no effect and ±100 for the full control effect; nearly all actives have a fitted effect of over 40% in size
Target sequence (P08659 whole entry, looked up): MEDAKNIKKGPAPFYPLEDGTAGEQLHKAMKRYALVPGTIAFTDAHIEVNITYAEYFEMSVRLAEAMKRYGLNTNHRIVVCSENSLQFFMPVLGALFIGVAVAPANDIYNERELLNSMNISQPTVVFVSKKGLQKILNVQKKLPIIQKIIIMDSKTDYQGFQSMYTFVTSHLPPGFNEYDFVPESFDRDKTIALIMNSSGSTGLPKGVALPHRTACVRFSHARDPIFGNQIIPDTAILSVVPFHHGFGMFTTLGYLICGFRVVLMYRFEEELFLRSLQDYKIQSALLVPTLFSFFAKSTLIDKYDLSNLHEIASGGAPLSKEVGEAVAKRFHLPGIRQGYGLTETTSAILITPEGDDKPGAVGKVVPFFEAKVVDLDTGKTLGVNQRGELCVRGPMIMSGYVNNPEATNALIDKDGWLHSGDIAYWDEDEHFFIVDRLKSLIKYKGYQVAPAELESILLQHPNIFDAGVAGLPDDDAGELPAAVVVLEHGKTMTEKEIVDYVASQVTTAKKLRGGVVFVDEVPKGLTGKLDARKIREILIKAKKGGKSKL
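Luminescence read-out after 8 min at room temperature; enzyme reaction used luciferin plus 10 uM ATP (linear range) in imidazole buffer pH 7.2 with KCl, MgCl2, Tween 20 and BSA. Each sample was run as a titration.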
Starred values were filed as active, the others as inactive; i = inactive; ? = inconclusive; · = no result shown; [ ] = another dose, or the depositor's remark. Unless noted, calls follow the shape of the dose curve; as a rule, active = well fitted curve in the direction sought with a large enough effect; inconclusive = small, poorly fitted or top-dose-only effect, or another doubt; inactive = no such curve, though single readings can be large; an effect the other way counts as inactive or inconclusive.

SMILES	Epigenetic mod	HBB splice mod	PK Bst	Luciferase inh
Clc1ccccc1-c1nc(-c2ccccc2)n[nH]1	1%	0%[57.5 µM]	i	16µM*
COc1cccc(C(=O)NCCn2ccc3ccccc32)c1	·	1%	·	0%
O=C(CCc1nc2ccccc2[nH]1)N1CCN(C(=O)c2ccco2)CC1	-9%	1%	·	3%
Cc1c(O)nc(SC2CC(=O)N(c3ccccc3)C2=O)[nH]c1=O (stereo unspecified)	-3%	6%	>57	-1%
CCOc1ccc(-c2nnc(N(CC)C(=O)C3CCC3)s2)cc1	0%	0%[57.5 µM]	?	16µM*
CN1CCN(c2ncc3nc(-c4ccccc4)c(=O)n(C4CC4)c3n2)CC1	-6%[9.22 µM]	1%	·	-3%[11.4 µM]
CCCCN(C(=O)NC(=O)Nc1nc2ccc(OC)cc2s1)S(C)(=O)=O	0%	-1%	i	20µM*
CC(C)(C)Nc1ncnc2c1cnn2-c1ccccc1	·	0%	·	5µM*
C=CCSc1nncn1/N=C/c1ccc(OC)cc1	-3%	7%	i	25µM*
O=C(O)c1cccc(CN2CCCCC2)c1	2%[9.22 µM]	1%[9.22 µM]	·	-1%[11.4 µM]
Nc1nc(N2CCCCC2)nc2ccccc12	2%	-1%	8.5*	-13%
N#Cc1cc2cc3c(cc2nc1N1CCCCC1)OCCO3	0%	·	>57	13µM*
COc1cc(CO)cc(Br)c1OCc1cccnc1	2%	-4%[57.5 µM]	>57	1%
COc1ccc2nc3c(cc2c1)c(NC(=O)c1cccs1)nn3CC(C)C	2%	-3%[0.369 µM]	i	13µM*
O=C(Cc1ccc2cccnc2c1)c1ccc(O)cc1O	0%	-2%	6*	1%
CCOC(=O)c1ccc(NC(=O)N2CCN(c3ccccn3)CC2)cc1	-3%	-1%	>57	-2%
COc1ccc(NC(=O)c2cc(CC(C)C)on2)cc1OC	·	-1%	·	-20%
CN1CCCC2(CCN(S(=O)(=O)c3ccccc3)CC2)C1	4%[9.22 µM]	1%	·	0%[11.4 µM]
Cc1c(N=C/C=C/c2ccccc2)c(=O)n(-c2ccccc2)n1C	-4%	0%	·	-5%
COc1ccccc1N1CCN(S(=O)(=O)c2cccc3nsnc23)CC1	0%	0%	7.4*	1%
CCC(C)C(=O)N1CCc2cc(-c3csc(N)n3)ccc21 (stereo unspecified)	-2%	·	8.1*	10µM*
CCOc1ccc(-c2cc(C(=O)O)c3ccccc3n2)c(OCC)c1	2%	-5%	·	-22%
CCOC(=O)c1cc(-c2ccncc2)nc2c1c(C)nn2-c1ccccn1	-1%	0%[57.5 µM]	·	4%
O=C(O)CCC(=O)c1cccc2ccccc12	3%	0%	>57	2%
COc1cccc(Nc2ncc3nc(-c4cccs4)c(=O)n(C[C@H]4CCCO4)c3n2)c1	-5%[9.22 µM]	2%	·	1%[11.4 µM]
SMILES	Epigenetic mod	HBB splice mod	PK Bst	Luciferase inh
COc1ccccc1N1CCN(S(=O)(=O)c2ccc(Cl)s2)CC1	0%	3%	11*	0%
COc1ccc(-c2nnc3sc(-c4cccs4)nn23)cc1OC	4%	0%[57.5 µM]	2.6*	0%
CCC(=O)OCC(=O)[C@@]1(OC(=O)CC)[C@H](C)C[C@@H]2[C@@H]3[C@H]([C@@H](O)C[C@@]21C)[C@]1(C)C=CC(=O)C=C1C[C@@H]3Cl	0%[20.6 µM]	-3%[20.6 µM]	·	2%[25.5 µM]
CCc1cc2c(nc1CC)CCN(CC/C(C)=N/O[C@@H](C)c1cn([C@H](CO)Cc3ccccc3)nn1)C2	·	4%[9.22 µM]	·	0%[11.4 µM]
Cc1ccc2nc3sc(C(=O)N4CCOCC4)c(N)c3cc2c1	2%	·	1.8*	2µM*
COCCn1c(C)cc(C(=O)CSc2ncn[nH]2)c1C	3%	-1%	>57	4%
O=C(Cc1cc(=O)[nH]c(=O)[nH]1)NCCN1CCOCC1	·	0%	·	7.9µM*
N#Cc1nc(COc2ccccc2)oc1NCCCn1ccnc1	0%	2%	>57	-4%
COc1ccc(NC(=O)c2cc3ccccn3n2)cc1	0%	0%	·	6.3µM*
O=C(c1ccccc1)c1nnc(-c2ccccc2F)o1	3%	-1%	8.5*	4µM*
COc1ccc(-c2cn3c4c(sc3n2)CCCC4)cc1	-2%	1%	0.54*	0.63µM*
Clc1ccccc1OCc1nc(-c2ccccn2)no1	0%	4%	i	10µM*
Cc1ccc2[nH]c(-c3ccccc3)cc(=O)c2c1	0%	-4%[0.0738 µM]	·	5µM*
O=C(Nc1nc2ccc(Cl)cc2s1)c1ccc(Br)o1	-5%	2%[0.0738 µM]	·	13µM*
CN1CCC[C@@H]1c1cccnc1.O=C(O)c1ccccc1O.O=C([OH2+])c1ccccc1O.O=C([OH2+])c1ccccc1O.O=C([OH2+])c1ccccc1O.[Cu]	4%[9.22 µM]	4%[9.22 µM]	·	1%[11.4 µM]
COc1ncc2nc(-c3ccccc3)c(=O)n(C)c2n1	1%[9.22 µM]	-2%	·	2%[11.4 µM]
Cc1ccc(-c2c3c(=O)n(C)c(=O)n(C)c3c3c(C)cc(C)nn23)cc1	16%	1%	>57	2%
COc1cc(-c2nnc3sc(-c4cccs4)nn23)cc(OC)c1OC	-2%	1%[1.84 µM]	2.8*	1%
CCCNC(=O)OC[C@H]1O[C@@H](CCO/N=C2/C[C@@H](O)[C@@H](O)[C@@H]3[C@@H]4C(=O)N(CC)C(=O)[C@H]4CC[C@@H]23)C=C[C@@H]1Oc1ccc(OC)cc1	·	1%[9.22 µM]	·	-1%[11.4 µM]
Clc1ccc(-c2nn3cnnc3s2)c(Cl)c1	-2%	1%[0.369 µM]	10*	-4%
CCCC(=O)Nc1cnc(NC(=O)c2cccc(F)c2)cc1C	1%	-1%	·	25µM*
FC(F)(F)COc1nc(OCC(F)(F)F)nc(N2CCN(c3ccccc3)CC2)n1	1%	-3%	>57	-2%
c1cn2c(NC3CCCC3)c(-c3ccc(N4CCOCC4)cc3)nc2cn1	·	0%	·	2.5µM*
CCOc1ccccc1N1CCN(S(=O)(=O)c2ccc(Cl)s2)CC1	0%	3%	?	2%
C#CCCCO/N=C1/C[C@@H](O)[C@@H](O)[C@@H]2[C@@H]3C(=O)N(CCC(=O)OCC)C(=O)[C@H]3CC[C@H]12	·	3%[9.22 µM]	·	2%[11.4 µM]
SMILES	Epigenetic mod	HBB splice mod	PK Bst	Luciferase inh
CC1CCc2nc(NC(=O)c3ccco3)sc2C1 (stereo unspecified)	4%	0%	1.2*	2µM*
O=C(c1csnn1)N1CCC[C@@]2(CCN(c3ccccn3)C2)C1	5%[9.22 µM]	1%	·	1%[11.4 µM]
Cc1ccc(NC(=O)c2cc(C)on2)cc1	1%	-1%	·	16µM*
CN(c1cccc(NC(=O)COc2ccccc2)c1)S(C)(=O)=O	-3%	0%	>57	?
Cc1ccc(C2=N/C(=C/N3CCOCC3)C(=O)O2)cc1	0%	0%	·	20µM*
O=C(Nc1nc(-c2ccccc2)cs1)c1cccs1	-2%	-1%[9.22 µM]	·	13µM*
Cc1ccc(C)n1-n1cnc2sc(-c3ccccc3)cc2c1=O	1%	-2%	>57	-2%
O=C(c1ccc(Cl)s1)N1CCc2ccccc21	-5%	1%	·	13µM*
Cc1cnc(CNc2nc(-c3ccc(N(C)C)cc3)nc3ccccc23)cn1	-1%[9.22 µM]	2%	·	0.79µM*
O=C(Nc1ccccc1)c1ccccc1O	4%	1%	·	20µM*
